# HP1b binding inh: blocks HP1-beta chromodomain binding to methylated histone tails. AlphaScreen HP1-beta / biotin-H3K9me3 peptide binding. AID 540317. P83916. 390,000 compounds, 0.56% hits. Potency, µM (highest dose often 114 µM), inactives show at the highest dose activity change, negative = inhibition, most hits filed as inhibitors; further: nearly all actives have a fitted effect of over 70% in size
# Target sequence (P83916 whole entry, looked up): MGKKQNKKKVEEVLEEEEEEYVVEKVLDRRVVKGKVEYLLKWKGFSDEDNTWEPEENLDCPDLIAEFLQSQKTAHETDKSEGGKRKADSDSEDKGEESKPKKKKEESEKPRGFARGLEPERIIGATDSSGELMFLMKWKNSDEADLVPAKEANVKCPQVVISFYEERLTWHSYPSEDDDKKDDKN
#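 HP1-beta protein (50 nM final) preincubated 30 min at room temperature with biotinylated H3(1-18)K9me3 peptide (50 nM) in PBS pH 7.4, 0.01% Tween-20, then compound added for 30 min. AlphaScreen streptavidin donor/nickel chelate acceptor beads (10 ug/mL final), 30 min dark, luminescence read.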
# G9a inh: blocks human histone lysine methyltransferase G9a; Q96KQ7; G9a H3K9 monomethylation, AlphaScreen, 2 h; Potency, µM (series often up to 102 µM), for inactives: at the top dose activity, negative = inhibition, usual class: inhibitors; 350,000 compounds, 8.8% hits; AID 504332; further: on the % scale 0 is the no-effect control and ±100 the full control effect; nearly all actives have a fitted effect of over 75% in size
# Target sequence (Q96KQ7 913-1193 limits assumed): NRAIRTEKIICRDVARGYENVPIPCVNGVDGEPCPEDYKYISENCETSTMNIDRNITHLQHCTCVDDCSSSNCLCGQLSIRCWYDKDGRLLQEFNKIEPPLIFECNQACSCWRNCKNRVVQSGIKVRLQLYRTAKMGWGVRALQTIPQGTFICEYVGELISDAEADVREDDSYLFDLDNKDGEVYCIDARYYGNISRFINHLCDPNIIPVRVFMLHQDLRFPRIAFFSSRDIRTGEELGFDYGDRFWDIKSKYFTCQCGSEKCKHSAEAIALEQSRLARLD
#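 G9a (20 nM) was preincubated 15 min with compound, then reacted 2 h at room temperature with 500 nM biotin-H3K9 peptide and 20 µM SAM. Monomethyl-H3K9 detected by AlphaScreen using anti-H3K9me1 antibody.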
# GLS inhibitor: inhibitors of human glutaminase (GLS); GLS enzymatic activity, qHTS titration; AID 624170; Potency, µM (doses to about 45.5 µM), for the others: at the highest dose activity change, negative = inhibition, hits mostly inhibitors; O94925; 410,000 compounds, 0.21% hits; further: on the % scale 0 is the no-effect control and ±100 the full control effect
#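 Two-point fluorescence kinetic (t0, 30 min RT) for hKGA; glutamate detected via glutamate oxidase–HRP–Amplex Red. Substrate: 1 mM L-glutamine solution; buffer 45 mM KH2PO4, pH 8.2.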
# JMJD2A Tudor: inhibitors of human JMJD2A Tudor domain. AlphaScreen JMJD2A-Tudor / H3K4me3 peptide binding. Potency, µM (highest dose often 114 µM), without a hit: top-dose activity change, negative = inhibition, usual class: inhibitors. 390,000 compounds, 4.4% hits. AID 504339; further: on the % scale 0 is the no-effect control and ±100 the full control effect; nearly all actives have a fitted effect of over 50% in size
# BAZ2B block: BAZ2B (human) inhibition; 360,000 compounds, 4.4% hits; Q9UIF8; Potency, µM (doses to about 114 µM), for the others: at the top dose activity change, negative = inhibition, actives largely listed as inhibitors; AlphaScreen BAZ2B-H3K14Ac peptide displacement; further: on the % scale 0 is the no-effect control and ±100 the full control effect; nearly all actives have a fitted effect of over 60% in size
#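 Inhibition is scored as reduced AlphaScreen emission. The BAZ2B/b-H3(5-23)K14Ac complex (50 nM each) in PBS pH 7.4, 0.01% Tween-20 meets compound (up to 110 uM) for 30 min at RT before bead addition.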
# Active calls of the source: *; ? = inconclusive; · = no result shown; [ ] = remark or other dose. A selection: hits, their analogues and other compounds. The true share with any hit is near 10%. The call rests on the fitted dose curve; in most records, active means well fitted curve in the direction sought with a large enough effect; inconclusive means small, poorly fitted or top-dose-only effect, or another doubt; inactive means no such curve, though single readings can be large; an effect the other way counts as inactive or inconclusive. Potency means the concentration at half of the fitted maximal effect.
SMILES,HP1b binding inh,G9a inh,GLS inhibitor,JMJD2A Tudor,BAZ2B block
O=C(NCc1cccc(F)c1)c1ccc2nc(N3CCCCC3)sc2c1,16%,5%[59 µM],-4%,-11%,2%
CCC1CN(C(=O)N2CCC(C(=O)NCCc3ccccc3C)CC2)c2ccccc2O1 (centres undefined),11%,?,-10%,-24%,79µM*
COc1ccc(/C=N/N2CCN(Cc3ccc(C)cc3)CC2)cc1Br,?,45µM*,3%,50µM*,35µM*
CCN1CCN(CC(=O)N/N=C/c2ccc(F)cc2F)CC1,?,2.8µM*,3%,2.8µM*,50µM*
O=C(COC(=O)c1ccc2ncsc2c1)Nc1ncc(Cl)cc1Cl,-19%,?,?,?,50µM*
COc1ccc(Nc2cc(C(=O)NCCCN3CCN(c4ccc(OC)cc4)CC3)c3ccccc3n2)cc1,?,11µM*,33%,22µM*,14µM*
C=CCc1cc(OC)ccc1OCC(O)CN1CCN(c2ccc(OC)cc2)CC1 (centres undefined),-42%,28µM*,33%,45µM*,35µM*
COc1ccc(C(N)c2csc(Nc3ccc(S(C)(=O)=O)cc3)n2)cc1 (centres undefined),·,·,-13%,·,·
Cc1cc(NC(=O)CSC2=NS(=O)(=O)c3cc(F)ccc3N2)no1,20%,-38%,-1%,-9%,4%
O=[N+]([O-])c1ccc(S(=O)(=O)CC(CN2CCCCC2)N2CCCCC2)cc1 (centres undefined),12%,35µM*,-1%,-18%,-22%
Cc1ccc(Nc2nc(C(=O)NCc3ccco3)cs2)cc1,-5%,?,9%,?,?
Cc1ccc(CSc2nnc(-c3ccc4c(c3)OCO4)o2)cc1,30%,5%[59 µM],-2%,11%,10%
CC1CCC/C(=C\Nc2ccc(C(=O)O)c(O)c2)C1=O (centres undefined),22%,45µM*,30%,-24%,-13%
CC1(c2ccccc2)NC(=S)N2C1NC(=S)N2c1ccccc1 (centres undefined),15%,50µM*,26%,?,-35%
CC1=C(C(=O)OCc2ccccc2)C(c2ccc3ccccc3c2)NC(=O)N1CCCCCC(=O)O (centres undefined),8%,?,2%,-24%,?
CCOC(=O)c1cc2c(c(-c3ccccc3)n1)[C@@H](CCO)N(S(=O)(=O)C(C)(C)C)C2,17%,·,-5%,-14%,·
CN(C)CCNC(=O)CN1C(=O)COc2ccc(S(=O)(=O)N3CCCC3)cc21,33%,-10%[59 µM],-3%,9%,-1%
O=C(Cn1nc2ccccc2n1)N/N=C/c1cc(Cl)cc([N+](=O)[O-])c1O,-19%,40µM*,0%,50µM*,20µM*
CC1=Nc2cc(C(=O)NCCc3ccc(Cl)cc3)ccc2Sc2ccc(C)cc21,8%,-30%[59 µM],5%,-21%,-27%
Cc1nc2c(-c3ccc(F)cc3)c(C)[nH]n2c(=O)c1Cl,31%,50µM*,14%,-15%,-2%
CCc1c(C)sc2nc3c(C(=O)N4CCOCC4)cc(C(=O)c4cc(F)ccc4O)cn3c(=O)c12,-1%,?,3%,?,·
CCOC(=O)c1ccc(S(=O)(=O)N2CCN(CCC#N)CC2)cc1,41%,?,1%,1%,6%
Clc1ccccc1-c1ccc2ncnc(NCCN3CCOCC3)c2c1,·,-1%[0.501 µM],·,·,·
C=CC[n+]1ccc(/C=C2\C=Cc3cc(C)ccc3N2CC)c2ccccc21,?,14µM*,2%,20µM*,14µM*
CC(=O)COc1ccc2c(c1C)O/C(=C\c1ccco1)C2=O,11%,28µM*,-22%,-28%,-34%
SMILES,HP1b binding inh,G9a inh,GLS inhibitor,JMJD2A Tudor,BAZ2B block
CC/C(=N\NC(=O)CNC(=O)/C=C/c1ccc(OC)cc1)c1ccccc1,10%,11%,0%,-16%,-13%
CCOC(=O)N1CCN(C2=C(NS(=O)(=O)c3ccc(NC(C)=O)cc3)C(=O)c3ccccc3C2=O)CC1,-11%[57 µM],28µM*,21%,?,45µM*
Cc1cc(C)cc(NC(=O)Cn2c(C(F)(F)F)nc3ccccc32)c1,27%,6%[59 µM],0%,7%,1%
Cc1ccccc1CNC(=O)c1ccc2c(c1)c(C)c(C)n2C,-20%,?,4%,?,40µM*
CCN(CC)CCNS(=O)(=O)c1ccc2[nH]cc(C(=O)O)c(=O)c2c1,-13%,?,-19%,56µM*,?
COc1ccc(N2CCN(S(=O)(=O)c3ccc(C4CCCCC4)cc3)CC2)cc1,26%,-36%[59 µM],3%,-6%,-7%
Cc1cc2ccccc2n1CCNC(=O)C1CC1,-8%,71µM*,-1%,?,-2%
Cc1ccc(NC(=O)CCl)cc1S(=O)(=O)N1CCCCCC1,33%,?,5%,4%,·
CCOC(=O)NC1(Nc2ccc(C)cc2)Oc2ccccc2O1,?,?,-30%,?,-11%
ClN=C1C=CC=CC1=NCl,·,·,10µM*,·,·
CCOC(=O)c1cccc(NC(=O)c2cn(-c3cccc(OC)c3)c(=O)c3ccccc23)c1,20%,10µM*,1%,8%,1%
COc1cc(C(=O)NCCC(=O)NCc2cccs2)cc(OC)c1OC,·,·,-12%,·,·
Cc1nc(CC(=O)c2ccc(O)cc2O)cs1,28%,?,21%,4%,-2%
O=C(CSc1ccc2nnc(-c3ccc(Cl)cc3)n2n1)N1CCc2ccccc21,47%,7.9µM*,-2%,-5%,-4%
COCCNC(=O)C1(C)CCCN(C(=O)c2cc(C)oc2C)C1 (centres undefined),·,·,7%,·,·
COCCn1c(SCC(=O)Nc2cccnc2Cl)nc2cc(Cl)ccc2c1=O,24%,-28%[2.33 µM],2%,-6%,6%
NC(=O)[C@@H]1CCOc2c(F)cc([N+](=O)[O-])cc2C(=O)N[C@@H](CO)C(=O)NCC(=O)N1,19%,?,0%,-12%,-18%
CCc1ccc(NC(=O)Cn2nc(C(F)(F)F)c3c2CCCC3)cc1,45%,4%[59 µM],2%,-5%,1%
COc1ccc(N(CC(C)C)S(=O)(=O)c2nnc(NC(=O)c3cccs3)s2)cc1,80%,2%[59 µM],4%,31%,30%
Cc1ccc(-c2nn(CC(=O)Nc3cccc(C(F)(F)F)c3)c(=O)c3ccccc23)cc1,27%,5%[59 µM],-6%,-6%,1%
O=C(O)/C=C\c1ccc(Cn2ccnc2)cc1,·,12%[21.5 µM],-4%[20 µM],·,·
O=C(CNC(=O)c1ccc(Br)o1)Nc1ccc(F)c(S(=O)(=O)N2CCOCC2)c1,9%,45µM*,3%,-24%,-2%
CN(C)c1ccc(CNCCC2CCOC(C)(C)C2)cc1 (centres undefined),·,45µM*,·,·,?
Oc1cccc(/C=N/Nc2cc(N3CCOCC3)nc(N3CCOCC3)n2)c1,-14%,-12%[59 µM],14%,?,?
Cc1ccc(NC(=O)C2=CC(c3cccs3)=NS(=O)(=O)N2C)cc1,-8%,9%,-11%,-25%,-35%
COc1ccc(C2=NN(C(=O)c3cccs3)C(O)(C(F)(F)F)C2)cc1 (centres undefined),49%,-27%,3%,1%,13%

# Assay outcomes: PubChem BioAssay, National Center for Advancing Translational Sciences (NCATS)
